Columns and labels:
Assay in all cases: DAPPL (digital affinity profiling via proximity ligation, sequencing); 10 mM Tris-HCl pH 7.5, 50 mM NaCl, 1 mM DTT, 4% glycerol, room temperature, 30 min; GST-TFs on glutathione beads, 16-mer random dsDNA library, 0.1% formaldehyde crosslink after washing; high values mean tight binding
[1] = biological target: T1, FEV (Homo sapiens, UniProt Q99581 1-238); details: protein: recombinant; tags: N-terminal GST; dsDNA, one strand shown
T1 sequence: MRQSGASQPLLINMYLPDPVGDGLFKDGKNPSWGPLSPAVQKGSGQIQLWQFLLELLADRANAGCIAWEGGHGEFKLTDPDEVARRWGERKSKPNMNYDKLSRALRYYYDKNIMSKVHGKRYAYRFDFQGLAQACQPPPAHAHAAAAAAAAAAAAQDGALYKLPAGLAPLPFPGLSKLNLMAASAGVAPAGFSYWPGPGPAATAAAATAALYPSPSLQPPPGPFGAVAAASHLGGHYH
How it was run: (§1)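 Yeast served to express human transcription factors as GST fusions, which were then captured on glutathione beads and labelled with DNA barcodes. Pooled with a tag-only sample, they were incubated with 200 nmole of a 16-mer random double-stranded DNA library for 30 min at room temperature in Tris/NaCl/DTT/glycerol buffer, washed, crosslinked with 0.1% formaldehyde, ligated by proximity, amplified by PCR and sequenced. Dividing each hexamer's read frequency for a factor by its frequency for the tag-only sample gives the binding signal.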

[2] = biological target: ETV5 (Homo sapiens, UniProt P41161 1-510); details: protein: recombinant; tags: N-terminal GST; dsDNA, one strand shown
How it was run: as §1

[3] = biological target: HSF1 (Homo sapiens, UniProt Q00613 1-529); details: protein: recombinant; tags: N-terminal GST; chain copies: 3; dsDNA, one strand shown
How it was run: as §1

[4] = biological target: T2, SPIC (Homo sapiens, UniProt Q8N5J4 1-248); details: protein: recombinant; tags: N-terminal GST; dsDNA, one strand shown
T2 sequence: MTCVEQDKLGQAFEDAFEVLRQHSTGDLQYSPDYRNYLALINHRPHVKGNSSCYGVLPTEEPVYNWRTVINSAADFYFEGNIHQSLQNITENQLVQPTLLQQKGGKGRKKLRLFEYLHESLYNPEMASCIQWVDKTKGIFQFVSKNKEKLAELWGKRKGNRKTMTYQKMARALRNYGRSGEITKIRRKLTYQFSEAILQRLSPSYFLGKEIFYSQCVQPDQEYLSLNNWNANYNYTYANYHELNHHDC
How it was run: as §1

[5] = biological target: ELF4 (Homo sapiens, UniProt Q99607 1-663); details: protein: recombinant; tags: N-terminal GST; dsDNA, one strand shown
How it was run: as §1

[6] = biological target: T3, ELK4 (Homo sapiens, UniProt P28324-2 1-405); details: protein: recombinant; tags: N-terminal GST; dsDNA, one strand shown
T3 sequence: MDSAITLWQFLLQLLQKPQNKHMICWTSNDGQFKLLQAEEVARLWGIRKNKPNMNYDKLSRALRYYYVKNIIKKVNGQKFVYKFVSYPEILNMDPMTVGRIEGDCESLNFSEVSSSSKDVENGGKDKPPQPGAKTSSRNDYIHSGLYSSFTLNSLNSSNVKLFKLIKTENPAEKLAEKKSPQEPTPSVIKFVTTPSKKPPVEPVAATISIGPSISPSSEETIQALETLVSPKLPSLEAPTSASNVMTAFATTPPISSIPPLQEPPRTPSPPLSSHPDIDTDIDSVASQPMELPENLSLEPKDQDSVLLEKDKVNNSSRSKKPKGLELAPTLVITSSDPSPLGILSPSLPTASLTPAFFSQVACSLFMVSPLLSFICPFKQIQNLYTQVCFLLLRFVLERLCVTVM
How it was run: as §1

[7] = biological target: T4, ETV2 (Homo sapiens, UniProt O00321 1-342); details: protein: recombinant; tags: N-terminal GST; dsDNA, one strand shown
T4 sequence: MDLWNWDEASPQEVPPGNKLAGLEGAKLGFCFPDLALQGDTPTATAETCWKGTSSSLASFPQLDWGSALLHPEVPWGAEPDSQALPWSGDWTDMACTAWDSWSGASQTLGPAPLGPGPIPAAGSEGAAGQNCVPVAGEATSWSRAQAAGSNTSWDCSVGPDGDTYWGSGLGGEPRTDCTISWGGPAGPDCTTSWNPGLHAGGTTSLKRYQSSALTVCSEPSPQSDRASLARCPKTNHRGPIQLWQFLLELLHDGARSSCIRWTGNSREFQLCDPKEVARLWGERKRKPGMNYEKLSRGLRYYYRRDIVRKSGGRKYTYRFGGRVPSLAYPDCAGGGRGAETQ
How it was run: as §1

[8] = biological target: T5, ELF3 (Homo sapiens, UniProt P78545 1-371); details: protein: recombinant; tags: N-terminal GST; dsDNA, one strand shown
T5 sequence: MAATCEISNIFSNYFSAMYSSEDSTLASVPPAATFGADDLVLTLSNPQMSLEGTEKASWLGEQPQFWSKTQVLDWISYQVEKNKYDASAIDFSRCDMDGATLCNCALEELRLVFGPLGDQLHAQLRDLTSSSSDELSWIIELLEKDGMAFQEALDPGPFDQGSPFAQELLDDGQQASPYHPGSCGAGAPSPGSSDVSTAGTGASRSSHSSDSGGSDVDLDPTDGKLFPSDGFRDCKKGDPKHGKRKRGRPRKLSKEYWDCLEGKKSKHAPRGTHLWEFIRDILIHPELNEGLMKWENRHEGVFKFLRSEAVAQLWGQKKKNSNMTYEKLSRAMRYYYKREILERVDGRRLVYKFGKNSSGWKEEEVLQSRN
How it was run: as §1

[9] = biological target: CRX (Homo sapiens, UniProt O43186 1-299); details: protein: recombinant; tags: N-terminal GST; dsDNA, one strand shown
How it was run: as §1

[10] = biological target: ETV1 (Homo sapiens, UniProt P50549 1-477); details: protein: recombinant; tags: N-terminal GST; dsDNA, one strand shown
How it was run: as §1

[11] = biological target: T6, ERF (Homo sapiens, UniProt P50548 1-548); details: protein: recombinant; tags: N-terminal GST; dsDNA, one strand shown
T6 sequence: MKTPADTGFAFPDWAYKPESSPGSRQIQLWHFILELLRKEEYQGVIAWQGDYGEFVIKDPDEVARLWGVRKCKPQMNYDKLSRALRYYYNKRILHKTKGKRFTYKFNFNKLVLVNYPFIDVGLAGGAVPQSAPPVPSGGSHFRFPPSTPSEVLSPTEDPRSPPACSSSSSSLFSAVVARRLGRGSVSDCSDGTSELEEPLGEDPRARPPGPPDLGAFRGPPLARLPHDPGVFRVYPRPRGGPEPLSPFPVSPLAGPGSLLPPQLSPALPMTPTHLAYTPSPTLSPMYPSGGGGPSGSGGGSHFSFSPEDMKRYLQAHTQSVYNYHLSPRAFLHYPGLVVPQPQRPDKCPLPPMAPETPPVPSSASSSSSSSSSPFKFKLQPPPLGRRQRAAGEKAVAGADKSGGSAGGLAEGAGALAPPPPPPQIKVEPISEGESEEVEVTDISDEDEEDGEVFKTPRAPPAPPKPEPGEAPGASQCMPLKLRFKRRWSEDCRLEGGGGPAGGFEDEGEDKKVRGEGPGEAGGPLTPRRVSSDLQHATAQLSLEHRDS
How it was run: as §1

[12] = biological target: T7, ETV3L (Homo sapiens, UniProt Q6ZN32 1-361); details: protein: recombinant; tags: N-terminal GST; dsDNA, one strand shown
T7 sequence: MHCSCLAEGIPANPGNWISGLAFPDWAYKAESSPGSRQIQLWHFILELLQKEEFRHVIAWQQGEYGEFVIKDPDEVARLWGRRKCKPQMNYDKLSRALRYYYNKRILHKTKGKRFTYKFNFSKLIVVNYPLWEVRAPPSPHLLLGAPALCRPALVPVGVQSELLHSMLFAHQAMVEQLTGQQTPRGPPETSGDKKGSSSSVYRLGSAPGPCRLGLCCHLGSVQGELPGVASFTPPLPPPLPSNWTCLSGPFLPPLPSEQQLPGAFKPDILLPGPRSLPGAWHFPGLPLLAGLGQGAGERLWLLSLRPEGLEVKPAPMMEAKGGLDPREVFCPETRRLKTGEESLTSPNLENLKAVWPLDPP
How it was run: as §1

[13] = biological target: T8, ETS2 (Homo sapiens, UniProt P15036 1-469); details: protein: recombinant; tags: N-terminal GST; dsDNA, one strand shown
T8 sequence: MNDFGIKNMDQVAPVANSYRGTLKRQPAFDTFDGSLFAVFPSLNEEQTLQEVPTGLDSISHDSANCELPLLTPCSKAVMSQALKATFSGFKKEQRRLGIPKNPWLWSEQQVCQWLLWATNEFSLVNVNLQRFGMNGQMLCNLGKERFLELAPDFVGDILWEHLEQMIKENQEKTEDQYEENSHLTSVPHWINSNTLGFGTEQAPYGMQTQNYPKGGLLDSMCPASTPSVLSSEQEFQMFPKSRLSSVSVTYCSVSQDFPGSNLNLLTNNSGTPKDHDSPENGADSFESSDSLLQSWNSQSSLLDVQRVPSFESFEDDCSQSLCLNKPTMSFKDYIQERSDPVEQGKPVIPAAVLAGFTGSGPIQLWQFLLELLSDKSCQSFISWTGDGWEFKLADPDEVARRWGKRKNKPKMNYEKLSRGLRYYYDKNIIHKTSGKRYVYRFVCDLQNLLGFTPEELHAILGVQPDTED
How it was run: as §1

[14] = biological target: T9, SPDEF (Homo sapiens, UniProt O95238 1-335); details: protein: recombinant; tags: N-terminal GST; dsDNA, one strand shown
T9 sequence: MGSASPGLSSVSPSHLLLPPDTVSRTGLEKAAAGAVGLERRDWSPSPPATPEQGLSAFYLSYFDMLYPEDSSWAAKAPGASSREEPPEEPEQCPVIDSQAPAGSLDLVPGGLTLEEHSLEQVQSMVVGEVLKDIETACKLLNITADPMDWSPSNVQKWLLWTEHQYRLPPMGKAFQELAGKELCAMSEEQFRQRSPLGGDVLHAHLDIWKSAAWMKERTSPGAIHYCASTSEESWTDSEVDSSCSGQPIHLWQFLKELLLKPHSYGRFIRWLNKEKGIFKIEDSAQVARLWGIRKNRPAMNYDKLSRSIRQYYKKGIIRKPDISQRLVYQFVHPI
How it was run: as §1

[15] = biological target: T10, ETV7 (Homo sapiens, UniProt Q9Y603 1-341); details: protein: recombinant; tags: N-terminal GST; dsDNA, one strand shown
T10 sequence: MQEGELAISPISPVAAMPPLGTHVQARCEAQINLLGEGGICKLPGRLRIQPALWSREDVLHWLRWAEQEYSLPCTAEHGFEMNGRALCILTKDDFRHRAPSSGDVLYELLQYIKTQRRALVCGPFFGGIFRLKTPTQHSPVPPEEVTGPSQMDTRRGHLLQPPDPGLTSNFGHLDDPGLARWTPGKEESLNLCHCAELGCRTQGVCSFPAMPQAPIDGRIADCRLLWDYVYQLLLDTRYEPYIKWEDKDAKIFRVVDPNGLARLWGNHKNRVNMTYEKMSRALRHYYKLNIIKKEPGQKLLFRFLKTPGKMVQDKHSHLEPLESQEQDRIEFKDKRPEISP
How it was run: as §1

[16] = biological target: T11, ELF5 (Homo sapiens, UniProt Q9UKW6-2 1-255); details: protein: recombinant; tags: N-terminal GST; dsDNA, one strand shown
T11 sequence: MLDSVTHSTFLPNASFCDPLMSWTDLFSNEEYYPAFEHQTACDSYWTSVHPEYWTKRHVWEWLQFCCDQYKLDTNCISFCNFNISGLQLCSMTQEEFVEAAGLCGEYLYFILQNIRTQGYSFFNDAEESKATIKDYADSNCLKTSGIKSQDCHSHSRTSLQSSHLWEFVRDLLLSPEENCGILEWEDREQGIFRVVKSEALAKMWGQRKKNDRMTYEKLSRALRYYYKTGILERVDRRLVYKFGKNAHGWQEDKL
How it was run: as §1

[17] = biological target: T12, ETV3 (Homo sapiens, UniProt P41162-2 1-143); details: protein: recombinant; tags: N-terminal GST; dsDNA, one strand shown
T12 sequence: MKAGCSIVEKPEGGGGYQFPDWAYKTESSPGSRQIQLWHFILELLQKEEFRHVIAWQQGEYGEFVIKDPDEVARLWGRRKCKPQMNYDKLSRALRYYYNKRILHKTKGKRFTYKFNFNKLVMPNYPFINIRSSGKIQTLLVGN
How it was run: as §1

[18] = biological target: ETV6 (Homo sapiens, UniProt P41212 1-452); details: protein: recombinant; tags: N-terminal GST; dsDNA, one strand shown
How it was run: as §1

HSF1, sequence (Q00613 whole entry): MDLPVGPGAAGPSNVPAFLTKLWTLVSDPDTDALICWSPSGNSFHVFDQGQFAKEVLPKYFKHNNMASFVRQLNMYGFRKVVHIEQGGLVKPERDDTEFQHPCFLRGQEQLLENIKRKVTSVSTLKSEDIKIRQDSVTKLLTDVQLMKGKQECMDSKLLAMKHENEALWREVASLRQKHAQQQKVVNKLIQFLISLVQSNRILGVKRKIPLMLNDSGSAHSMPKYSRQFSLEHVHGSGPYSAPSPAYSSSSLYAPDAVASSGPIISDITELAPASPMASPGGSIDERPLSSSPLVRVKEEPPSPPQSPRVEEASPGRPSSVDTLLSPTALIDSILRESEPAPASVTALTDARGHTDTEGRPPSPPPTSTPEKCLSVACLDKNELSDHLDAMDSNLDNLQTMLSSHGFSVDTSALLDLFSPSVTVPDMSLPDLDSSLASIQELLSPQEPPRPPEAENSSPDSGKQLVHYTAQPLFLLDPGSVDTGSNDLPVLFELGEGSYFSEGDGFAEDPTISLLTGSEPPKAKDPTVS
ELF4, sequence (Q99607 whole entry): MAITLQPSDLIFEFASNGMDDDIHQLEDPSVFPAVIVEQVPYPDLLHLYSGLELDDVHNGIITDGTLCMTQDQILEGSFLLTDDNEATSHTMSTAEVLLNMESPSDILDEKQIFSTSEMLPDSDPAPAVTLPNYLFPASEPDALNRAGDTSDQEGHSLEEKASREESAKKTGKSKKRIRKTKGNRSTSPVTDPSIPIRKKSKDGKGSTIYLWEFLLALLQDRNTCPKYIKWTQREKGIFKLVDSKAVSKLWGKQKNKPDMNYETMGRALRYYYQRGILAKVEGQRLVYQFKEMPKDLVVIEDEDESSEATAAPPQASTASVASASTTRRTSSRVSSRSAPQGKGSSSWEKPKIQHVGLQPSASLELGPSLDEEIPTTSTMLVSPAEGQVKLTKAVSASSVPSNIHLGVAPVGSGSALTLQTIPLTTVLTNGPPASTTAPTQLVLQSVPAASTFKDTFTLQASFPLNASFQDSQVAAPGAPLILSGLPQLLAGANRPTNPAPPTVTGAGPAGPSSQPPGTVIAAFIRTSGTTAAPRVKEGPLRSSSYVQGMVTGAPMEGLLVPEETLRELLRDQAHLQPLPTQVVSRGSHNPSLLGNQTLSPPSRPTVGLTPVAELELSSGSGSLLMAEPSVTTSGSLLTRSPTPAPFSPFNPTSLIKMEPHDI
ETV5, sequence (P41161 whole entry): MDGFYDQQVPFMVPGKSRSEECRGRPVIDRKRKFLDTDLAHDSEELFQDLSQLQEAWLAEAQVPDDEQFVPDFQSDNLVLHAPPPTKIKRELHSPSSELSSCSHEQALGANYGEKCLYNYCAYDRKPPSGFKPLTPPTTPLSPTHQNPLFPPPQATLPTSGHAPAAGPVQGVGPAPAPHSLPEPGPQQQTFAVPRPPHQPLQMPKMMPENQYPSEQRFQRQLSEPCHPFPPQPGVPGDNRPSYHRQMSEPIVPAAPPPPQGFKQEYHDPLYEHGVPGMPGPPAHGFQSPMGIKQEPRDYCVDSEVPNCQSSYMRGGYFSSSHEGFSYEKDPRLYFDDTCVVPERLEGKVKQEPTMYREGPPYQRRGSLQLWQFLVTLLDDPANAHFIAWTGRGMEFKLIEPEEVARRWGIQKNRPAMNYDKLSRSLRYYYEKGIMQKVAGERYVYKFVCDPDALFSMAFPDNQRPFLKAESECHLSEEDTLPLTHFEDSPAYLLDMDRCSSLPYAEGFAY
ETV1, sequence (P50549 whole entry): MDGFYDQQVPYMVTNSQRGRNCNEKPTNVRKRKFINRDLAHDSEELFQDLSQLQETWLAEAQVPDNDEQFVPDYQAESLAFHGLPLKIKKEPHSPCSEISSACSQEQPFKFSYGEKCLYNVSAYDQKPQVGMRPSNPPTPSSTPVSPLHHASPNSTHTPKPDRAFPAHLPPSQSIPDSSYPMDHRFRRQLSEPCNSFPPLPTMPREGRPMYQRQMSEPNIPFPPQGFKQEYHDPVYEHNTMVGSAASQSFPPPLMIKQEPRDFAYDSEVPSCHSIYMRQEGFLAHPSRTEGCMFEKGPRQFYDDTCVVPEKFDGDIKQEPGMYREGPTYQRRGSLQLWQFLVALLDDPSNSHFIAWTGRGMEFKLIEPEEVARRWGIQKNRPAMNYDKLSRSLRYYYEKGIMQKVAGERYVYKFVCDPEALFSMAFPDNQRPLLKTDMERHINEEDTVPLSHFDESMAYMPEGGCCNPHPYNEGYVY
CRX, sequence (O43186 whole entry): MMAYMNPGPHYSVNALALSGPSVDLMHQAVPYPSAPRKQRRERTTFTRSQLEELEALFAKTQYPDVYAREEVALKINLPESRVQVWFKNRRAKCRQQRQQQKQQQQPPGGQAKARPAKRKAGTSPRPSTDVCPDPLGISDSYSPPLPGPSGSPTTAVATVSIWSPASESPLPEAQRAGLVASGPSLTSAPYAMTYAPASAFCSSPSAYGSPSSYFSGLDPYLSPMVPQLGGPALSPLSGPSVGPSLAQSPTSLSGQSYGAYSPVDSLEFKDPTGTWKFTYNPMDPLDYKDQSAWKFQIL
ETV6, sequence (P41212 whole entry): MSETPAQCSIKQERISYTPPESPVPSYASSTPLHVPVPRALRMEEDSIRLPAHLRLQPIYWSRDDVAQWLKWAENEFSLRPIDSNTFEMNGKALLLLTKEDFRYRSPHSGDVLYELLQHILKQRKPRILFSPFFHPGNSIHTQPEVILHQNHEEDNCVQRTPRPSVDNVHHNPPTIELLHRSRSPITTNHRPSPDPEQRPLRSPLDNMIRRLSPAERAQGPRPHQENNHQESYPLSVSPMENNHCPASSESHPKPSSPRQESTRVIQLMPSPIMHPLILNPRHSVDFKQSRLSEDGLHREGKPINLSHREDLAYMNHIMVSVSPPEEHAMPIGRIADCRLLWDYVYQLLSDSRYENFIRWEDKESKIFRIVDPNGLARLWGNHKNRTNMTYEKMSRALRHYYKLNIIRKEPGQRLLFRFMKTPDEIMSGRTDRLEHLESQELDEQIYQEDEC

With ATTATC the binding signal [1] was 1.29 fold enrichment (6-mer frequency, TF over GST control), the binding signal [2] was 1.26 fold enrichment (6-mer frequency, TF over GST control) and the binding signal [3] was 2.51 fold enrichment (6-mer frequency, TF over GST control). The binding signal [4] was 1.34 fold enrichment (6-mer frequency, TF over GST control), the binding signal [5] was 1.32 fold enrichment (6-mer frequency, TF over GST control) and the binding signal [6] was 1.39 fold enrichment (6-mer frequency, TF over GST control). The binding signal [7] was 1.38 fold enrichment (6-mer frequency, TF over GST control), the binding signal [8] was 1.39 fold enrichment (6-mer frequency, TF over GST control) and the binding signal [9] was 3.86 fold enrichment (6-mer frequency, TF over GST control). For the same sequence, the binding signal [10] was 1.31 fold enrichment (6-mer frequency, TF over GST control), the binding signal [11] was 1.36 fold enrichment (6-mer frequency, TF over GST control) and the binding signal [12] was 1.39 fold enrichment (6-mer frequency, TF over GST control). For the same sequence, the binding signal [13] was 1.29 fold enrichment (6-mer frequency, TF over GST control), the binding signal [14] was 1.34 fold enrichment (6-mer frequency, TF over GST control) and the binding signal [15] was 1.18 fold enrichment (6-mer frequency, TF over GST control). For the same sequence, the binding signal [16] was 1.31 fold enrichment (6-mer frequency, TF over GST control), the binding signal [17] was 1.37 fold enrichment (6-mer frequency, TF over GST control) and the binding signal [18] was 1.29 fold enrichment (6-mer frequency, TF over GST control).

— paper PMC7862700, “An all-to-all approach to the identification of sequence-specific readers for epigenetic DNA modifications on cytosine”
